Reference: PubChem BioAssay (NCATS)
Results filed as inconclusive are left out. Entries that show only a call come without a potency. Activity calls are given as the source filed them. Unless noted, calls follow the shape of the dose curve; as a rule, active = well fitted curve in the direction sought with a large enough effect; inconclusive = small, poorly fitted or top-dose-only effect, or another doubt; inactive = no such curve, though single readings can be large; an effect the other way counts as inactive or inconclusive.

Assays:
[1] = qHTS to identify inhibitors of the type 1 interferon - major histocompatibility complex class I in skeletal muscle: primary screen against the NCATS Mechanism Interrogation Plate v5.0 (MIPE) Libary (AID 1347411); also: nearly all actives have a fitted effect of over 65% in size
Procedure, shortened: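 Immortalized human myoblasts (C25cl48) with HiBit knocked into endogenous HLA-B*08:01 were stimulated with 4 ng/ml IFN-beta and given compounds in 11-point 1:3 titration from 46 uM. After 24 h at 37 C, lytic HiBiT luminescence was read.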

[2] = biological target: Glutathione peroxidase 1 (Homo sapiens) (UniProt P07203); experiment: Primary qHTS Assay for Inhibitors of Recombinant Selenoprotein Glutathione Peroxidase 1 (GPX1) (AID 1845191); also: nearly all actives have a fitted effect of over 65% in size
Procedure, shortened: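 GR-coupled assay: compounds preincubated 30 min at room temperature with GPX1, then reaction started with CHP; final 10 nM GPX1, 1 mM GSH, 0.5 mM CHP, 0.5 mM NADPH, 100 nM GR, 0.01% BSA, pH 7.5 Tris buffer. NADPH fluorescence (340/450 nm) read at 0 and 15 min.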

[3] = biological target: Phospholipid hydroperoxide glutathione peroxidase GPX4 (Homo sapiens) (UniProt P36969); experiment: Primary qHTS Assay for Inhibitors of Recombinant Selenoprotein Glutathione Peroxidase 4 (GPX4) (AID 1845192); settings: outcome: dose series up to 50 µM unless noted; also: nearly all actives have a fitted effect of over 65% in size
Procedure, shortened: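 GR-coupled assay: recombinant GPX4 preincubated 30 min with compound at room temperature; final 200 nM GPX4, 1 mM GSH, 0.5 mM cumene hydroperoxide, 0.5 mM NADPH, 100 nM GR, 0.01% BSA, pH 7.5 Tris. NADPH fluorescence (340/450 nm) read at 0 and 15 min.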

[4] = qHTS drug screen for cell cycle checkpoint inhibitors in PARPi-resistant BRCA-mutant ovarian cancer cell lines. (AID 1963452; calls by dose curve; also: potency is read from the fitted curve at half-maximal effect); settings: PEO1/OlaR viability, CellTiter-Glo luminescence, 96 h; for Z-AUC: stronger effect = lower value
Procedure, shortened: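 PEO1, PEO4 and PEO1/OlaR ovarian cancer cells, 600 per well, exposed 96 h at 37C to a dilution series. Viability read by CellTiter-Glo luminescence, normalized to DMSO and empty wells; activity summarized as Z-AUC.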

[5] = Primary qHTS for inhibitors of nuclear receptor binding SET domain protein 2 (NSD2) in an isogenic RCH-ACV NSD2 p.E1099K mutant (9B) (AID 1645876); also: potency is read from the fitted curve at half-maximal effect; nearly all actives have a fitted effect of over 70% in size
[6] = Primary qHTS for inhibitors of nuclear receptor binding SET domain protein 2 (NSD2) in an RCH-ACV wild type WT cells (2C) (AID 1645877); also: potency is read from the fitted curve at half-maximal effect; nearly all actives have a fitted effect of over 70% in size
[7] = qHTS assay to identify inhibitors of the type 1 interferon - major histocompatibility complex class I in skeletal muscle: Counter screen cell viability and HiBit confirmation (AID 1347412); settings: iHSKM muscle cells + IFN-b, HiBiT or CellTiter-Glo, 24 h; for Potency: HiBiT; also: potency is read from the fitted curve at half-maximal effect; as to all read-outs here: nearly all actives have a fitted effect of over 60% in size
Procedure, shortened: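 HLA-B*08:01–HiBiT knock-in immortalized human myoblasts (C25cl48) stimulated with 4.0 ng/ml human IFN-beta and dosed with compound in a 12-point 1:3 titration (top final 46 uM). After 24 hrs at 37 C, HiBiT lytic luminescence or CellTiter Glo ATP read out.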

[8] = Validation of Assay for Modulators of Lamin A Splicing (AID 1459; active = well fitted curve in the direction sought with a large enough effect in the signal ratio; the % refers to the signal ratio;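 also: cells exposed to compound for two days before reading; ratio rise marks activators and ratio drop marks inhibitors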)
Procedure, shortened: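 S3 HeLa cells stably expressing a lamin A-EGFP splicing minigene and DsRed2 were seeded at 600 cells/well in Opti-MEM with 2% FBS, pin-dosed, and incubated 48 hrs at 37 °C, 5% CO2. Laser-scanning cytometry (488 nm) gave GFP/RFP total intensity ratio.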

[9] = qHTS Assay for Lipid Storage Modulators (AID 1519; calls by dose curve); settings: Drosophila S3 cells, BODIPY lipid droplet/cell ratio, laser cytometry, cells loaded with oleic acid; for activity change, negative = inhibition: at 57.5 µM (top of the series)
Procedure, shortened: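 Cells seeded at 5,000 per well were treated with compounds over a concentration series and loaded with oleic acid (400 uM, as added). Lipid droplet fluorescence (488 nm excitation, 500-530 nm channel) was read by laser-scanning cytometry and normalized to 20 uM Triacsin C.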

[10] = biological target: DNA repair nuclease/redox regulator APEX1 (Homo sapiens) (UniProt P27695); experiment: qHTS Validation Assay for Inhibitors of the Human Apurinic/apyrimidinic Endonuclease 1 (APE1) (AID 1705;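 also: TAMRA fluorescence gain over two minutes as APE1 cuts a quenched THF abasic duplex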)
Procedure, shortened: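 Human APE1 was preincubated with compound for 15 min at room temperature, then 50 nM (final) THF-abasic double-stranded DNA substrate bearing 5'-TAMRA and 3'-BHQ-2 was added. Incision-driven fluorescence rise (ex 525/em 598 nm) was read kinetically.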

[11] = Counterscreen for APE1 Inhibitors: Fluorescent Dye Displacement Validation Assay (AID 1707)
Procedure, shortened: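 Thiazole Orange (250 nM) bound to 50 nM TAMRA-labelled dsDNA with tetrahydrofuran abasic site; displacement by DNA-binding compounds lowers fluorescence. Buffer 50 mM Tris-HCl pH 7.5, 50 mM NaCl, 2 mM MgCl2, 0.01% Tween-20; endpoint read at 480/540 nm.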

[12] = biological target: Endonuclease 4 (Escherichia coli (strain K12)) (UniProt P0A6C1); experiment: Counterscreen for APE1 Inhibitors: qHTS Validation Assay for Inhibitors of Endonuclease IV (AID 1708)
Procedure, shortened: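 E. coli EndoIV at 2 nM final, preincubated 15 min at room temperature with compound, then 50 nM TAMRA/BHQ-2 THF abasic-site duplex added. Buffer: 50 mM Tris-HCl pH 7.5, 50 mM NaCl, 2 mM MgCl2, 1 mM DTT, 0.01% Tween-20. Kinetic fluorescence increase, third minus first read.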

[13] = qHTS for differential inhibitors of proliferation of Plasmodium falciparum line Dd2 (AID 1882); settings: Potency: Plasmodium falciparum Dd2 proliferation inhibition; also: nearly all actives have a fitted effect of over 65% in size
Procedure, shortened: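 Dd2-infected erythrocytes (0.3% parasitemia, 2.5% hematocrit final) incubated with compound 72 h at 37 C, 5% CO2; lysed with saponin/Triton buffer containing SYBR Green I, incubated overnight in the dark, then read by fluorescence (485/535 nm). Normalized to 0.29 uM artemisinin and DMSO.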

[14] = biological target: ATP-dependent DNA helicase Q1 (Homo sapiens) (UniProt P46063); experiment: qHTS Validation Assay for Inhibitors of RecQ-Like Dna Helicase 1 (RECQ1) (AID 2353)
Procedure, shortened: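 50 nM RECQ1T1 preincubated 15 min with compound in Tris pH 8.0 buffer with MgCl2, DTT, Tween-20 and 2.5 ug/ml poly(dI-dC); started with 200 nM TAMRA/BHQ-2 forked duplex and 2 mM ATP. Unwinding read as fluorescence (525/598 nm), two reads 2 h apart.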

[15] = Validation screen for small molecules that induce DNA re-replication in MCF 10A normal breast cells (AID 463097); also: nearly all actives have a fitted effect of over 60% in size
Procedure, shortened: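 Readout: Hoechst nuclear fluorescence intensity, 405 ex / 500-530 em, by scanning plate imager; re-replication scored as increase in nuclei with elevated DNA content. Cells exposed to compound 48 hr, 37 C, 5% CO2 beforehand.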

[16] = Quantitative high throughput screen for delayed death inhibitors of the malarial parasite plastid, 48 hour incubation (AID 488752); also: nearly all actives have a fitted effect of over 65% in size
Procedure, shortened: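 Erythrocytes infected with firefly luciferase-expressing P. falciparum (2% hematocrit, 0.1% parasitemia) cultured with compound for 48 h at 37 C, 5% CO2, in RPMI 1640/0.5% Albumax. Growth inhibition read as loss of luminescence.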

[17] = biological target: M-phase phosphoprotein 8 (Homo sapiens) (UniProt Q99549); experiment: qHTS Validation Assay for Inhibitors for MPP8 Chromodomain Interactions with Methylated Histone Tails (AID 488949); also: nearly all actives have a fitted effect of over 55% in size; also: potency is read from the fitted curve at half-maximal effect;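 as to activity change, negative = inhibition: AlphaScreen signal from MPP8 chromodomain bound to biotinylated H3K9me3 peptide; top concentration of the series differs between compounds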
Procedure, shortened: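 MPP8 (50 nM) was preincubated with biotinylated H3(1-18)K9me3 peptide (50 nM) in PBS pH 7.4, 0.01% Tween-20 for 30 min at room temperature, then with compounds for 30 min; binding was detected by AlphaScreen.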

[18] = biological target: Transient receptor potential cation channel subfamily V member 1 (Homo sapiens) (UniProt Q8NER1); experiment: HTS Assay for Compounds that Act as Enhancers of the Vanilloid Receptor 1 (AID 488979)
Procedure, shortened: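 TRPV1 cells loaded with Fluo-8 calcium dye; compound added and Ca2+ signal (ex 480/em 520 nm) followed 3 min, then capsaicin at EC20 added and read 2 more min to detect enhancement.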

[19] = biological target: Galactokinase (Homo sapiens) (UniProt P51570); experiment: qHTS Validation Assay for Inhibitors of Human Galactokinase (GALK) (AID 493189)
Procedure, shortened: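 GALK (5 nM) with 35 uM ATP and 100 uM galactose in HEPES pH8.0, MgCl2, NaCl, DTT, BSA; 1 h at room temperature. Residual ATP read by Kinase-Glo Plus luminescence after 10 min.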

[20] = Validation screen for small molecules that induce DNA re-replication in SW480 colon adenocarcinoma cells (AID 504364)
Procedure, shortened: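 SW480 cells (250/well) exposed 48 h at 37 C, 5% CO2, then Hoechst-stained 40 min. Nuclear DNA content imaged by fluorescence scanning (405 nm excitation, 500-530 nm emission); re-replication scored as increased nuclei with elevated intensity.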

[21] = measured here: PEO1 parental Z-AUC
[22] = measured here: cell count channel max response
[23] = measured here: lipid channel max response

Phospholipid hydroperoxide glutathione peroxidase GPX4 (Homo sapiens), sequence (P36969 whole entry, looked up): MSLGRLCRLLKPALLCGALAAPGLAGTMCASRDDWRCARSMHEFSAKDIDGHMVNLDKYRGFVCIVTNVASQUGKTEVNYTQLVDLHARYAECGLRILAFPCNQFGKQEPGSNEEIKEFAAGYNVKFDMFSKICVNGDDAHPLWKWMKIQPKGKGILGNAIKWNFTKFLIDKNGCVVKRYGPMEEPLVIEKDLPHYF
Glutathione peroxidase 1 (Homo sapiens), sequence (P07203 whole entry, looked up): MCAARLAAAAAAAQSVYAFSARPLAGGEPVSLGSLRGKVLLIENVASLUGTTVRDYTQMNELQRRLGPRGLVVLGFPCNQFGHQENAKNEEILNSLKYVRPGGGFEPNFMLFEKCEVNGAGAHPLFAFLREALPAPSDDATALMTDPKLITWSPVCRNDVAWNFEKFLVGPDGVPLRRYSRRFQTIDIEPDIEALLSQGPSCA
Galactokinase (Homo sapiens), sequence (P51570 whole entry, looked up): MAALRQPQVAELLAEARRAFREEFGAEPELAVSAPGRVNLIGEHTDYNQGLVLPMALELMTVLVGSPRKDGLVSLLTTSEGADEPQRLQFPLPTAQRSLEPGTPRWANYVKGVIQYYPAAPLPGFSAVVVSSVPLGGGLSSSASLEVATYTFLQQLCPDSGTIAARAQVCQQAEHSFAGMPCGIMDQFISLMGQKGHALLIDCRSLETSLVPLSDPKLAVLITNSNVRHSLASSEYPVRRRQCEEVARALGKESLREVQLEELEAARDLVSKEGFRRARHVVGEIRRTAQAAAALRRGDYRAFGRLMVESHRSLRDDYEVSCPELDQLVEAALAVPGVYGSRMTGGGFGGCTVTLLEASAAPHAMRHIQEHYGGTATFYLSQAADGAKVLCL
ATP-dependent DNA helicase Q1 (Homo sapiens), sequence (P46063 whole entry, looked up): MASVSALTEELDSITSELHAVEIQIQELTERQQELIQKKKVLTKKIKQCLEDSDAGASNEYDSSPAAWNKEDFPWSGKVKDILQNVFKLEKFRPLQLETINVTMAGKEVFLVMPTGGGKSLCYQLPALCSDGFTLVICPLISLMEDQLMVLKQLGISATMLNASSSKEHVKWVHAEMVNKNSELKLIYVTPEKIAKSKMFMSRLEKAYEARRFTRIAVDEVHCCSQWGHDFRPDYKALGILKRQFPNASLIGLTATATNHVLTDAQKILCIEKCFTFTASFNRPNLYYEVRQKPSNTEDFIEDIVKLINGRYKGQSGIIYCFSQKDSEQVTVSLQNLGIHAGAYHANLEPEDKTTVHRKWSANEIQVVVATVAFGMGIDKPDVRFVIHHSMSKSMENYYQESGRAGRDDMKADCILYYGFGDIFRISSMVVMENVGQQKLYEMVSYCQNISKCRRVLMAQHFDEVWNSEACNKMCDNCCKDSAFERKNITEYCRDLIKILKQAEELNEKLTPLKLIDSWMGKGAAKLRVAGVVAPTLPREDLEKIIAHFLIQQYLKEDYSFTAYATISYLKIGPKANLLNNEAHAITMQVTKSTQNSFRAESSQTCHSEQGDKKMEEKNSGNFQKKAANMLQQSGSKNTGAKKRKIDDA
M-phase phosphoprotein 8 (Homo sapiens), sequence (Q99549 whole entry, looked up): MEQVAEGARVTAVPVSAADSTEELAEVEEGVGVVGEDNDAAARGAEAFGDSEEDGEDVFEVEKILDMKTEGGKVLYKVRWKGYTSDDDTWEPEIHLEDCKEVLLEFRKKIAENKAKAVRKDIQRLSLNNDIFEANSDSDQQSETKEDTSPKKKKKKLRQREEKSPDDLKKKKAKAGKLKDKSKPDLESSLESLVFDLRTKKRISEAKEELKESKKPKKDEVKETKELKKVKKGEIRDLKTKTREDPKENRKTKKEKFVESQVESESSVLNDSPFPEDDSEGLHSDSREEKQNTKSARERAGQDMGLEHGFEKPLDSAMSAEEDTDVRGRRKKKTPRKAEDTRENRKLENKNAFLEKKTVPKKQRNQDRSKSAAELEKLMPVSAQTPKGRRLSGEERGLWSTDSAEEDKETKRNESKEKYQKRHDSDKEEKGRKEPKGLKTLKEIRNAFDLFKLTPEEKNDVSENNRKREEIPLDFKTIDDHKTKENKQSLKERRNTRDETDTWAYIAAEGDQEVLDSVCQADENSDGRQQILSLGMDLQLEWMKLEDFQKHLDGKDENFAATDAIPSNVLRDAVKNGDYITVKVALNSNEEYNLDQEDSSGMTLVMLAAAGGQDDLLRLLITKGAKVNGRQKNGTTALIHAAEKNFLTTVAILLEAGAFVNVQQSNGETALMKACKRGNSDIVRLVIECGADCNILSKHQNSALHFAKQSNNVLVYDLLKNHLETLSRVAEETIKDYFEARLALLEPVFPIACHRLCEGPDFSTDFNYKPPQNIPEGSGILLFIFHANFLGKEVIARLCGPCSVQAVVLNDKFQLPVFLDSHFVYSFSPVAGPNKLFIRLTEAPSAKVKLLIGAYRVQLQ
Transient receptor potential cation channel subfamily V member 1 (Homo sapiens), sequence (Q8NER1 whole entry, looked up): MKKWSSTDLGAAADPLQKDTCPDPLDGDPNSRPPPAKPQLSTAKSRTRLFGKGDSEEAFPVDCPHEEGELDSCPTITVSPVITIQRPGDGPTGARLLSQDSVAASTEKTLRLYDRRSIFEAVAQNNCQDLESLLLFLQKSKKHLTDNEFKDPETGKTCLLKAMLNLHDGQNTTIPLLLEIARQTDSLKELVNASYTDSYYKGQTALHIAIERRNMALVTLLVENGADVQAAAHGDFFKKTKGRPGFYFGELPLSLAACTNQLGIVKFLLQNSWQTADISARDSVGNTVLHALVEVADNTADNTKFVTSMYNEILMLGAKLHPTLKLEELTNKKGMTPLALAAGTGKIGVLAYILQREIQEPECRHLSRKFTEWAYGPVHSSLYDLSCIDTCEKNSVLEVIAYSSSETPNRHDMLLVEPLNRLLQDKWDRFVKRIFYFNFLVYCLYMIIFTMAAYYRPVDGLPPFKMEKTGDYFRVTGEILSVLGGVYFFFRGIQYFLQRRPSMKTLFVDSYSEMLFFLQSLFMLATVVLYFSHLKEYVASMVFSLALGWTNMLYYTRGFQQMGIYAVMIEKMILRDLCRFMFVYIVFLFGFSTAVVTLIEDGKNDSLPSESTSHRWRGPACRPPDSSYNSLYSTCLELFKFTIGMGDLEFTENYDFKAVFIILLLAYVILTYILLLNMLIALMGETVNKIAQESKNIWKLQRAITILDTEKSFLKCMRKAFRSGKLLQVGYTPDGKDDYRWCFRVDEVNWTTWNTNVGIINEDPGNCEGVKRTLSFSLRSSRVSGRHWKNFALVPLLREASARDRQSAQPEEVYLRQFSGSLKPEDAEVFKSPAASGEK
DNA repair nuclease/redox regulator APEX1 (Homo sapiens), sequence (P27695 whole entry, looked up): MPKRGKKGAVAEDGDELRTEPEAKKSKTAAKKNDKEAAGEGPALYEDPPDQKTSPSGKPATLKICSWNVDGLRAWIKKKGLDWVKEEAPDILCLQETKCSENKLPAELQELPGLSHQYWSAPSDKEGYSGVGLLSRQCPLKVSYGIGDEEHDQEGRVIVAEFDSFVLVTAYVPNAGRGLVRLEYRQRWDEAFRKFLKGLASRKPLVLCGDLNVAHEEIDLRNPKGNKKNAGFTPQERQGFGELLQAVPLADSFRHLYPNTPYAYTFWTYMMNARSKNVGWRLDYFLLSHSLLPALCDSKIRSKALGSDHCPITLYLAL

CC(=O)N[C@H]1CSSC[C@@H](C(N)=O)NC(=O)[C@H](C(C)C)NC(=O)[C@H](C)NC(=O)[C@H](Cc2cnc[nH]2)NC1=O
Potency [1]: inactive
Potency [2]: inactive
Potency [3]: inactive
Z-AUC [4]: -0.0315 (inactive)
Z-AUC [4, 21]: -0.625
Z-AUC ([4]; measured here: PEO4 Z-AUC): -0.422

OCCOc1ccc(/C(=C(/CCCl)c2ccccc2)c2ccccc2)cc1
Potency [1]: inactive
Potency [2]: inactive
Potency [3]: inactive
Z-AUC [4]: -0.111 (inactive)
Z-AUC [4, 21]: 0.225
Z-AUC ([4]; measured here: PEO4 Z-AUC): 0.557

CO[C@H]1/C=C\C=C(\C)C(=O)NC2=CC(=O)C(NCCN(C)C)=C(C[C@@H](C)C[C@H](OC)[C@H](O)[C@@H](C)/C=C(/C)[C@@H]1OC(N)=O)C2=O
Potency [5]: 332 nM (active)
Potency [6]: 235 nM (active)
Potency [2]: inactive
Potency [3]: inactive
Potency [4]: 219 nM (active)
Z-AUC [4, 21]: -2.33
Z-AUC ([4]; measured here: PEO4 Z-AUC): -1.76
Potency [7]: 0.0176 µM (active)

O=c1cc(N2CCOCC2)oc2c(-c3ccc4c(c3)OCCO4)csc12
Potency [5]: 590 nM (active)
Potency [6]: 590 nM (active)
Potency [2]: inactive
Potency [3]: inactive
Z-AUC [4]: -0.839 (inactive)
Z-AUC [4, 21]: -0.602
Z-AUC ([4]; measured here: PEO4 Z-AUC): -0.553
Potency [7]: 14 µM (active)

N=C1Sc2ccccc2C2=NCCCN12
outcome [8]: inactive
activity change, negative = inhibition [9]: -3.51% (inactive)
max response [9, 22]: -6.86%
max response [9, 23]: -8.77%
Potency [10]: inactive
Potency [11]: inactive
outcome [12]: inactive
Potency [13]: inactive
Potency [14]: inactive
outcome [15]: inactive
Potency [16]: inactive
Potency [17]: 10 µM (active)
outcome [18]: inactive
outcome [19]: inactive
outcome [20]: inactive

NCC1OC(O[C@@H]2[C@H](O)[C@@H](OC3C(O)C(N)CC(N)C3OC3OC(CO)C(O)C(O)C3N)O[C@@H]2CO)C(N)C(O)C1O (stereo partly specified)
outcome [8]: inactive
activity change, negative = inhibition [9]: 1.08% (inactive)
max response [9, 22]: -5.44%
max response [9, 23]: -4.61%
Potency [10]: inactive
Potency [11]: inactive
outcome [12]: inactive
Potency [13]: inactive
Potency [14]: inactive
outcome [15]: inactive
Potency [16]: inactive
Potency [17]: inactive
outcome [18]: inactive
outcome [19]: inactive
outcome [20]: inactive

COc1cc(N2CCN(C)CC2)ccc1Nc1ncc2c(n1)N(C)c1ccccc1C(=O)N2C
Potency [5]: 2350 nM (active)
Potency [6]: 2350 nM (active)
Potency [2]: inactive
Potency [3]: inactive
Z-AUC [4]: -0.347 (inactive)
Z-AUC [4, 21]: 0.0513
Z-AUC ([4]; measured here: PEO4 Z-AUC): -0.152
activity change, negative = inhibition ([7]; Viability, at 45.9 µM (top of the series)): 22.1% (inactive)
